SMILES strings stand for the structures.

The target in the assay is PEG-3 (UniProt Q6IN02). Briefly: GAPDH versus PEG-3 reporter suppression – cell-based, luminescence, counter-screen for PEG-3 promoter inhibitor project, SAR follow-up (AID 651551). To be noted: HeLa PEG-Prom / GAPDH luciferase reporter, 6 or 24 h, run 2, 6 h; at 99 µM (top of the series).
As for `COc1ccc(-n2nc(C(=O)NCC(=O)Nc3cc(OC)c(OC)c(OC)c3)c3ccccc3c2=O)cc1OC`, the inhibition % (higher = more inhibition) was 9.37%.

In turn, `Cc1cc(NC(=O)c2ccccc2)n(-c2nc3ccccc3n2C)n1` registered an inhibition % (higher = more inhibition) of 38.3%.

Take `O=C(Nc1nccs1)c1nn(-c2ccccc2)c(=O)c2ccccc12`: the inhibition % (higher = more inhibition) came out at 28.7%.

For the compound `COc1ccc(-n2nc(C(=O)NCC(=O)Nc3cccc(OC)c3)c3ccccc3c2=O)cc1`, the inhibition % (higher = more inhibition) was found to be 2.47%.

As to `O=C(Nc1nc(-c2ccccc2)cs1)c1nn(-c2ccccc2)c(=O)c2ccccc12`, the inhibition % (higher = more inhibition) was determined as 3.85%.

The compound `Cc1cc(NC(=O)c2cccc(C)c2C)n(-c2nc3ccccc3[nH]2)n1` came in with an inhibition % (higher = more inhibition) of 16.4%.

The values above are taken from PubChem BioAssay AID651551 (Sanford-Burnham Center for Chemical Genomics, 2012).
